Source: PubChem BioAssay (NCATS)
Where “and” joins values, the source holds several entries; their conditions need not be identical. Equal values may be shown once. Inconclusive results are not listed. Where a structure was tested more than once in an assay, its records may differ in their call. Calls of active or inactive are those of the source. The call rests on the fitted dose curve; in most records, active means well fitted curve in the direction sought with a large enough effect; inconclusive means small, poorly fitted or top-dose-only effect, or another doubt; inactive means no such curve, though single readings can be large; an effect the other way counts as inactive or inconclusive.

Experiments:
[1] = P-glycoprotein substrates identified in KB-8-5-11 adenocarcinoma cell line, qHTS therapeutic library screen (AID 1346987); further: nearly all actives have a fitted effect of over 65% in size
Procedure, shortened: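 Luminescence from CellTiter-Glo, read 5 min after addition, quantified survival of KB-8-5-11 (P-gp-overexpressing) cells exposed to compounds for 72 h. AC50 was derived from concentration-response curves.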

[2] = NS1 protein of Zika virus - qHTS assay to identify small molecule inhibitors in human HEK 293 cells (AID 1347053); further: nearly all actives have a fitted effect of over 55% in size
Procedure, shortened: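 Read-out is a two-antibody TR-FRET for ZIKV NS1, normalized between uninfected cells and infected cells. Compound added 1 h before MR766 infection at MOI 0.5; human HEK 293 cells incubated 24 h, 37 C.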

[3] = qHTS of pediatric cancer cell lines to identify multiple opportunities for drug repurposing: Primary screen for TC32 cells (AID 1347089); further: nearly all actives have a fitted effect of over 60% in size
Procedure, shortened: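 Luminescent ATP read-out (CellTiter-Glo) of metabolically active TC32 cells after 48 h exposure. Concentration-response curves came from 11-point (MIPE, 0.78 nM–46 µM) or 8-point (NPC, 0.59 nM–46 µM) primary titrations; follow-up used 11 points.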

[4] = qHTS of pediatric cancer cell lines to identify multiple opportunities for drug repurposing: Primary screen for A673 cells (AID 1347092); further: nearly all actives have a fitted effect of over 45% in size
Procedure, shortened: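 Cell viability of A673 measured by CellTiter-Glo ATP luminescence after 48 hours compound exposure. Dilution series spanned 0.78 nM to 46 µM (MIPE, 11-point) or 0.59 nM to 46 µM (NPC, 8-point); bortezomib 2.3 uM positive control.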

[5] = qHTS of pediatric cancer cell lines to identify multiple opportunities for drug repurposing: Primary screen for SK-N-MC cells (AID 1347093)
Procedure, shortened: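 Metabolically active cells were quantified by ATP-dependent luminescence (CellTiter-Glo, 15 min at room temperature) following 48 h treatment. Cells had been plated at 500-1,000 per well and settled for 5 h beforehand.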

[6] = qHTS of pediatric cancer cell lines to identify multiple opportunities for drug repurposing: Primary screen for NB-EBc1 cells (AID 1347095)
Procedure, shortened: (§1)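 CRCs from 8- or 11-point titrations (lowest final 0.59 nM NPC, 0.78 nM MIPE). Cell viability: CellTiter-Glo after 48 h incubation, 15 min room-temperature development, luminescence imaging.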

[7] = qHTS of pediatric cancer cell lines to identify multiple opportunities for drug repurposing: Primary screen for DAOY cells (AID 1347090); further: nearly all actives have a fitted effect of over 55% in size
Procedure, shortened: (§2)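 Viability measured as metabolically active cells via CellTiter-Glo luminescence following 48 hours of compound exposure, 11-point dilutions in confirmatory testing. 500-1,000 cells/well plated 5 hours before dosing; controls were DMSO and 2.3 µM bortezomib.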

[8] = qHTS of pediatric cancer cell lines to identify multiple opportunities for drug repurposing: Primary screen for SJ-GBM2 cells (AID 1347091)
Procedure, shortened: as §2

[9] = qHTS of pediatric cancer cell lines to identify multiple opportunities for drug repurposing: Primary screen for BT-37 cells (AID 1347094)
Procedure, shortened: as §1

Measured: Potency
Potency means the concentration at half of the fitted maximal effect.

Cc1cc(Nc2nc(N[C@@H](C)c3ccc(F)cc3)c(C#N)cc2F)n[nH]1
inactive: [2]
active: [1] 935 nM and 580 nM | [3] 2620 nM | [4] 1180 nM | [5] 743 nM | [6] 662 nM

Cc1c(CN2CCN(S(C)(=O)=O)CC2)sc2c(N3CCOCC3)nc(-c3cnc(N)nc3)nc12
active: [1] 41.8 nM and 291 nM | [3] 294 nM | [7] 118 nM | [8] 46.9 nM | [4] 187 nM | [5] 4.7 nM | [9] 193 nM | [6] 33.2 nM

Cc1coc2c1C(=O)C(=O)c1c-2ccc2c1CCCC2(C)C
inactive: [2] | [3]
inactive and 9.2 µM (active): [1]
active: [8] 5900 nM | [5] 8330 nM | [6] 8330 nM

C=CC(=O)Nc1cccc(Oc2nc(Nc3ccc(N4CCN(C)CC4)cc3)ncc2Cl)c1
active: [1] 3.32 µM and 7.31 µM | [2] 13200 nM | [7] 935 nM | [8] 1870 nM | [4] 935 nM | [5] 469 nM | [9] 21700 nM | [6] 2350 nM

O=C(C=Cc1cccc(S(=O)(=O)Nc2ccccc2)c1)NO
active: [1] 10.8 µM | [3] 9540 nM | [7] 8550 nM | [8] 2150 nM | [4] 4290 nM | [5] 1210 nM | [9] 7030 nM | [6] 1910 nM

C[C@@H]1COC(Nc2ccc3ncnc(Nc4ccc(OCc5nccs5)c(Cl)c4)c3c2)=N1
inactive: [3]
active: [1] 20.9 µM | [7] 935 nM | [8] 23500 nM | [4] 935 nM | [5] 2350 nM | [9] 24300 nM

CC(=O)Nc1sc2c(c1-c1nc3ccccc3s1)CNC2
active: [1] 16.6 µM and 13 µM | [4] 18700 nM
inactive: [2] | [3]

Cc1cc(Nc2ncnc3ccc(-c4ccc(CNCCS(C)(=O)=O)o4)cc23)ccc1Oc1ccn2ncnc2c1
active: [7] 9350 nM | [8] 5260 nM | [4] 235 nM | [5] 4180 nM | [9] 6110 nM | [6] 4180 nM
inactive: [1] | [2]

Nc1cccc(-c2cc3c(Oc4cccc(O)c4)ncnc3[nH]2)c1
inactive: [2]
active: [1] 20.9 µM | [7] 7430 nM | [8] 20900 nM | [4] 14800 nM | [5] 1050 nM | [6] 3720 nM

O=C(CCCCCCC(=O)Nc1ccc([C@H]2O[C@@H](CSc3nc(-c4ccccc4)c(-c4ccccc4)o3)C[C@@H](c3ccc(CO)cc3)O2)cc1)NO
active: [7] 11800 nM | [8] 14800 nM | [4] 4690 nM | [5] 8330 nM | [6] 8330 nM
inactive: [2]
11.8 µM (active) and inactive: [1]

Nc1ncnc2c1c(-c1cnc3[nH]ccc3c1)nn2C1CCCC1
active: [1] 590 nM and 2.06 µM | [2] 16600 nM | [7] 3720 nM | [8] 132 nM | [4] 1870 nM | [5] 66.2 nM

COc1cc2c(Oc3ccc(-c4cnc(Nc5ccc(F)cc5)n(C)c4=O)cc3F)ccnc2cc1OCCCN1CCOCC1
active: [1] 13.2 µM | [3] 11700 nM | [7] 18700 nM | [8] 526 nM | [4] 5900 nM | [5] 833 nM | [6] 3320 nM

C[C@H]1C[C@@H]2[C@@H]([C@@H](O)C[C@@]3(C)[C@H]2CC[C@]3(O)C(=O)CO)[C@@]2(C)C=CC(=O)C=C12
inactive: [1] | [2] | [8] | [4] | [6]

CC(C)c1cc(-c2n[nH]c(=O)n2-c2ccc3c(ccn3C)c2)c(O)cc1O
inactive: [2]
active: [1] 0.0935 µM | [8] 118 nM | [4] 118 nM | [5] 52.6 nM | [9] 122 nM | [6] 93.5 nM

COc1cc(Nc2ncc(F)c(Nc3ccc4c(n3)N(COP(=O)(O)O)C(=O)C(C)(C)O4)n2)cc(OC)c1OC
inactive: [2] | [9]
active: [1] 1.66 µM and 2.31 µM and 13 µM | [8] 1480 nM | [4] 2960 nM | [5] 1320 nM | [6] 935 nM

Cc1cc(C(=O)N2CCN(c3cccc(Cl)c3)CC2)n(-c2ccccc2)n1
active: [1] 372 nM and 1.3 µM | [3] 2940 nM | [7] 743 nM | [8] 118 nM | [4] 590 nM | [5] 118 nM | [9] 6110 nM | [6] 66.2 nM

Cc1cn2c(-c3cn[nH]c3)cnc2c(Nc2ccc(C(=O)N3CCNCC3)cc2F)n1
active: [7] 18700 nM | [4] 14800 nM | [5] 1660 nM | [9] 17200 nM
inactive: [1] | [2]

CCc1c2c(nc3ccc(O)cc13)-c1cc3c(c(=O)n1C2)COC(=O)[C@]3(O)CC
active: [1] 0.231 µM | [2] 3.7 nM | [7] 29.6 nM | [8] 6.6 nM | [4] 7.4 nM | [5] 2.1 nM | [6] 1 nM

NCC(=O)Nc1ccc(-n2nc(C(F)(F)F)cc2-c2ccc3c(ccc4ccccc43)c2)cc1
active: [1] 14.8 µM and 10.3 µM | [2] 52.6 nM | [7] 23500 nM | [4] 23500 nM | [6] 833 nM

COc1ccc(F)c(F)c1C(=O)c1cnc(NC2CCN(S(C)(=O)=O)CC2)nc1N
active: [1] 3.72 µM and 4.11 µM | [2] 14800 nM | [7] 3720 nM | [8] 743 nM | [4] 1480 nM | [5] 1870 nM | [9] 3430 nM | [6] 296 nM

COC(=O)Nc1nc2ccc(C(=O)c3ccc(F)cc3)cc2[nH]1
active: [1] 418 nM and 1.03 µM | [7] 743 nM | [8] 526 nM | [4] 590 nM | [5] 372 nM | [6] 264 nM
inactive: [3]

CNC(=O)c1nn(C)c2c1C(C)(C)Cc1cnc(Nc3ccc(N4CCN(C)CC4)cc3)nc1-2
active: [1] 2.35 µM and 1.46 µM | [3] 2620 nM | [7] 11800 nM | [8] 1870 nM | [4] 2960 nM | [5] 590 nM | [9] 1720 nM | [6] 2350 nM

CC(C)c1cnn2c(NCc3ccccc3)cc(N[C@@H](CO)[C@H](O)CO)nc12
active: [1] 1.18 µM and 4.61 µM | [2] 526 nM | [7] 372 nM | [8] 166 nM | [4] 118 nM | [5] 296 nM | [9] 306 nM | [6] 187 nM

CNC(=O)c1ccc(-c2cnc3ncc(Cc4ccc5ncccc5c4)n3n2)cc1F
inactive: [1] | [2] | [3] | [9]

CCS(=O)(=O)c1cccc(-c2cc(C(=O)NC3CCN(C)CC3)c(C)c3[nH]c4ncc(C)cc4c23)c1
active: [2] 13200 nM | [7] 14800 nM | [8] 526 nM | [4] 743 nM | [5] 187 nM | [9] 3060 nM | [6] 16600 nM
inactive: [1]

Cn1cncc1[C@@](N)(c1ccc(Cl)cc1)c1ccc2c(c1)c(-c1cccc(Cl)c1)cc(=O)n2C
active: [1] 3.72 µM | [7] 14800 nM | [8] 20900 nM | [4] 23500 nM | [5] 1660 nM | [9] 21700 nM | [6] 11800 nM

COc1cc(C(=O)N2CCC(N3CCN(C)CC3)CC2)ccc1Nc1ncc2c(n1)N(C)c1ccccc1C(=O)N2C
active: [8] 18700 nM | [4] 11800 nM | [5] 10500 nM | [9] 15300 nM | [6] 16600 nM

CNC(=O)CN1CCC(Oc2cc3c(Nc4cccc(Cl)c4F)ncnc3cc2OC)CC1
active: [3] 930 nM | [7] 9.3 nM | [8] 1 nM | [5] 5.3 nM | [9] 1 nM | [6] 6.6 nM
inactive: [1]

COc1cc2c(NC3CCN(C(C)C)CC3)nc(C3CCCCC3)nc2cc1OCCCN1CCCC1
active: [7] 18700 nM | [8] 23500 nM | [4] 5900 nM | [5] 29600 nM | [9] 30600 nM
inactive: [2]

CC(C)(C)NC(=O)[C@H]1CN(Cc2cccnc2)CCN1C[C@@H](O)C[C@@H](Cc1ccccc1)C(=O)N[C@H]1c2ccccc2C[C@H]1O
inactive: [3]
active: [1] 23.5 µM | [4] 743 nM

Nc1ccn([C@@H]2CS[C@H](CO)O2)c(=O)n1
inactive: [2] | [3] | [7] | [8] | [4] | [5] | [9] | [6]

Nc1ccn([C@@H]2O[C@H](CO)[C@H](O)C2(F)F)c(=O)n1
active: [2] 743 nM | [3] 117 nM | [7] 1870 nM | [8] 235 nM | [4] 18.7 nM

Nc1ccc(S(=O)(=O)Nc2ncccn2)cc1
active: [5] 23500 nM
inactive: [2] | [3] | [7] | [8] | [4] | [9] | [6]

COc1cc2nccc(Oc3ccc(NC(=O)C4(C(=O)Nc5ccc(F)cc5)CC4)cc3)c2cc1OC
active: [1] 16.6 µM and 9.2 µM | [7] 14800 nM | [8] 23.5 nM | [4] 1480 nM | [5] 1660 nM | [9] 1720 nM | [6] 743 nM

COc1cc2c(Nc3ccc(NC(=O)c4ccccc4)cc3)ncnc2cc1OCCCN1CCOCC1
inactive: [1]
active: [3] 3700 nM | [8] 5260 nM | [4] 14800 nM | [9] 30600 nM | [6] 18700 nM

Clc1cccc(-n2nnnc2NCc2ccccc2Oc2ccccn2)c1Cl
inactive: [2] | [3] | [7] | [8] | [4] | [5] | [9] | [6]
